The values below come from PubChem BioAssay (Tox21).

Test [1] has as its target Thyrotropin receptor (Homo sapiens) (UniProt P16473). The test can be described thus: qHTS assay to identify small molecule antagonists of the thyroid stimulating hormone receptor (TSHR) signaling pathway (AID 1259385; calls by dose curve; also: nearly all actives have a fitted effect of over 20% in size). The procedure, abridged: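 Antagonist mode: compound-treated TSHR-expressing HEK293 cells were stimulated with 1.5 ng/mL TSH (final) in presence of Ro20-1724 for 30 min at RT. HTRF cAMP detection after 1 h; each compound tested at 15 concentrations, triplicate.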
In general terms: In qHTS, concentration-response curves come from the screen itself.

Test [2] is described as follows: qHTS assay to identify small molecule agonists of the estrogen receptor alpha (ER-alpha) signaling pathway in the presence of an antagonist - cell viability counter screen (AID 1259386).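 Also: series mostly up to about 92 µM; cells exposed to compounds for 22 h at 37 °C before the viability read; nearly all actives have a fitted effect of over 30% in size.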 The gist of the method: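 In this counter screen, compound effects on VM7Luc4E2 viability were tested in the presence of the antagonist ICI-182,780 at 10.0nM final. Compounds were dosed at 15 concentrations, exposure lasted 22hr, and the CellTiter-Fluor signal was read.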

In test [3] the target is Progesterone receptor (Homo sapiens) (UniProt P06401). Kind of test: qHTS assay to identify small molecule agonists of the progesterone receptor (PR) signaling pathway (AID 1346784; calls by dose curve; also: nearly all actives have a fitted effect of over 30% in size; also: potency is read from the fitted curve at half-maximal effect). The procedure, abridged: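 HEK 293T PR-UAS-bla reporter cells, 2% charcoal-stripped FBS; 6 hr settle at 37C/5% CO2, compound (DMSO) 16 hr, LiveBLAzer B/G FRET substrate 2 hr RT, fluorescence intensity read.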

Test [4] shares this target. The test can be described thus: qHTS assay to identify small molecule antagonists of the progesterone receptor (PR) signaling pathway (AID 1346795; active = well fitted inhibition curve with a large enough effect in the signal ratio in the repeat runs, not every such curve was filed as active; the % refers to the signal ratio). The gist of the method: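 Beta-lactamase reporter, HEK293T PR-UAS-bla line; 2% charcoal-stripped FBS; 6 hr pre-incubation, 37C/5% CO2. Compound + R5020 1 nM final, 16 hr. LiveBLAzer B/G FRET substrate, 2 hr RT; fluorescence intensity read.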

Test [5] in a line: qHTS assay to identify small molecule antagonists of the progesterone receptor (PR) signaling pathway - cell viability counter screen (AID 1346798). Also: series mostly up to about 92 µM; nearly all actives have a fitted effect of over 50% in size. The procedure, abridged: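 Luminescence readout (CellTiter-Glo, 30 min, RT) of viability in PR-UAS-bla HEK293T cells exposed to compound and R5020 agonist for 16 hr at 37C, 5% CO2; run in the same wells as the beta-lactamase reporter read.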

Test [6] is described as follows: qHTS assay to identify small molecule agonists of the progesterone receptor (PR) signaling pathway - cell viability counter screen (AID 1346799; calls by dose curve; also: nearly all actives have a fitted effect of over 45% in size). The gist of the method:
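HEK293T PR-UAS-bla, 3,000 cells/well, 2% charcoal-stripped FBS; 6 h settle, compound 16 h at 37C/5% CO2; LiveBLAzer 2 h RT, then CellTiter-Glo 30 min RT, luminescence read.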

Test [7] is described as follows: qHTS assay to identify small molecule antagonists of the TGF-beta/Smad signaling pathway - cell viability counter screen (AID 1346824). Also: nearly all actives have a fitted effect of over 50% in size. The gist of the method:
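Cytotoxicity counter-screen run in the same wells as the beta-lactamase Smad reporter read: CellTiter-Glo luminescence after 30 min at room temperature. HEK 293T SBE-bla cells had 5 hr compound exposure at 37 C with TGF-beta1 (0.25 ng/mL stock).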

Test [8] can be described thus: qHTS assay to identify small molecule agonists of the TGF-beta/Smad signaling pathway (AID 1346859; active = well fitted activation curve with a large enough effect in the signal ratio in the repeat runs, not every such curve was filed as active; the % refers to the signal ratio; also: series mostly up to about 77 µM). The procedure, abridged:
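Read-out: fluorescence at 460 and 530 nm (405 nm excitation) after a 2 hr room-temperature incubation with beta-lactamase FRET substrate. SBE-bla HEK 293T cells had been treated with test compounds for 5 hr at 37 C.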

Test [9] addresses Thyrotropin-releasing hormone receptor (Homo sapiens) (UniProt P34981). The test can be described thus: qHTS assay to identify small molecule antagonists of the thyrotropin-releasing hormone receptor (TRHR) signaling pathway (AID 1346877; active = well fitted inhibition curve with a large enough effect in the repeat runs, not every such curve was filed as active; also: series mostly up to about 51 µM). The gist of the method:
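Kinetic fluorescence (3 min, 1 s resolution) following stimulation with TRH at 1 nM final; HEK293 cells bearing human TRHR; 5 min compound preincubation at RT; concentration-response over 15 points, triplicates.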

The target is the same in test [10]. Kind of test: qHTS assay to identify small molecule agonists of the thyrotropin-releasing hormone receptor (TRHR) signaling pathway (AID 1346891; calls by dose curve;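 also: HEK293 cells expressing TRHR with calcium dye readout; series mostly up to about 58 µM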). The gist of the method:
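HEK293/TRHR cells, 1500 per well, 18 h 37 °C; Ca dye 2 h 37 °C; pin-tool compound addition (agonist mode); kinetic fluorescence 3 min, 1 s reads; 15 concentrations, triplicate.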

The nature of test [11]: Caspase-3/7 induction in HepG2 cells by small molecules, qHTS assay (AID 1346978). Also: nearly all actives have a fitted effect of over 15% in size. Also: potency is read from the fitted curve at half-maximal effect. The gist of the method: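 Caspase-3/7 induction was measured by Caspase-Glo 3/7 luminescence (30 min, room temperature) after a 17 hr compound exposure of wild-type HepG2 cells seeded at 2,000 per well and pre-incubated 5 hr.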
A short description of test [12]: Caspase-3/7 induction in CHO-K1 cells by small molecules, qHTS cell viability counter screen (AID 1346979). Also: nearly all actives have a fitted effect of over 35% in size. Also: potency is read from the fitted curve at half-maximal effect. The procedure, abridged:
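CHO-K1 wt, 1,500 cells/well; 5hr pre-incubation 37C/5% CO2; compound pin transfer (DMSO); 16hr exposure; CellTiter-Fluor added, 1hr, fluorescence read.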

Test [13] is described as follows: Caspase-3/7 induction in HepG2 cells by small molecules, qHTS cell viability counter screen (AID 1346981). Also: series mostly up to about 92 µM; nearly all actives have a fitted effect of over 30% in size. The gist of the method: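 In this quantitative HTS counter screen, compounds delivered in DMSO were left on unmodified HepG2 cells for 16 hr at 37 C. Viability was then determined fluorometrically with CellTiter-Fluor, in parallel with caspase-3/7 induction in the same wells.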

The target in test [14] is Nuclear receptor subfamily 1 group I member 2 (Homo sapiens) (UniProt O75469). Kind of test: Human pregnane X receptor (PXR) small molecule agonists, qHTS assay (AID 1346982). Also: nearly all actives have a fitted effect of over 35% in size. Also: potency is read from the fitted curve at half-maximal effect. The gist of the method:
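Reporter HepG2 cells expressing PXR-Luc are cultured in charcoal-stripped FBS (5%), treated with compounds for 24 hr at 37 C, and assayed by ONE-Glo luminescence after 30 min at room temperature.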

Test [15] addresses Nuclear receptor subfamily 1 group I member 2 (Rattus norvegicus) (UniProt Q9R1A7). The test can be described thus: Rat pregnane X receptor (rPXR) activation by small molecules, qHTS assay (AID 1346983). Also: nearly all actives have a fitted effect of over 20% in size. Conditions: rPXR luciferase reporter cells, One-Glo luminescence, 24 h; max activation: stronger effect = higher value. The procedure, abridged:
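Luminescent readout (One-Glo luciferase, 30 min room temperature) followed 24 hr compound treatment at 37 C of rPXR cells plated 2,000 per well and preincubated 5hr; qHTS format with compounds delivered in DMSO.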

The target in test [16] is Nuclear receptor subfamily 1 group I member 2 (Homo sapiens) (UniProt O75469). Kind of test: CYP3A4 induction through human pregnane X receptor (PXR) by small molecules, qHTS assay (AID 1346984). Also: nearly all actives have a fitted effect of over 40% in size. The procedure, abridged:
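Induction measured in HepG2-based DPX-2 cells co-expressing human PXR and a CYP3A4 promoter-driven luciferase. After a 24-hour compound exposure, cells received CYP3A4 luciferin substrate at 3uM final for 3 hours, and light output was then recorded.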

The target is the same in test [17]. Kind of test: Human pregnane X receptor (PXR) activation by small molecules, qHTS assay (AID 1346985). Also: nearly all actives have a fitted effect of over 40% in size. The procedure, abridged: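 DPX-2 cells (HepG2 co-transfected with a PXR response element and a CYP3A4-promoter luciferase construct) were seeded at 2,000 per well, rested 5 hr at 37C, then exposed to DMSO-dissolved compounds for 24 hr. Activation was read as luciferase luminescence.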

Test [18] in a line: Human pregnane X receptor (PXR) small molecule agonists, qHTS cell viability counter screen (AID 1346977). Also: nearly all actives have a fitted effect of over 50% in size. The procedure, abridged:
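Fluorescence read-out (CellTiter-Fluor) of viability in PXR-Luc HepG2 cells, multiplexed with the luciferase agonist read. Compounds in DMSO added after 5hr plating; 24hr total exposure at 37C, 5% CO2.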

The nature of test [19]: Caspase-3/7 induction in CHO-K1 cells by small molecules, qHTS assay (AID 1346980). Also: nearly all actives have a fitted effect of over 15% in size. The gist of the method: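 Luminescent Caspase-Glo 3/7 read (30min, room temperature) quantified apoptosis induction. Cells were wild-type CHO-K1, treated with compound for 17hr at 37 C and 5% CO2.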
Test [20] in a line: qHTS assay to identify small molecule agonists of the TGF-beta/Smad signaling pathway - cell viability counter screen (AID 1346829). Also: top concentration of the series differs between compounds; nearly all actives have a fitted effect of over 45% in size. The procedure, abridged:
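SBE-bla HEK 293T cells plated overnight, compound exposure 5 hr at 37 C. Viability read in the same wells by CellTiter-Glo luminescence after 30 min at room temperature, following the beta-lactamase read.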

Each structure is given as a SMILES string. Several values for one entry are separate records, joined by “and”; a condition that tells them apart may be missing. Identical values can stand only once. Inconclusive results are not listed. Where a structure was tested more than once in an assay, its records may differ in their call. Activity calls are given as the source filed them. Unless noted, calls follow the shape of the dose curve; as a rule, active = well fitted curve in the direction sought with a large enough effect in the repeat runs; inconclusive = weak or mixed curves; inactive = no such curve, though single readings can be large; an effect the other way counts as inactive or inconclusive.
% is scaled to controls: 0 for no effect and ±100 for the full control effect.

Nuclear receptor subfamily 1 group I member 2 (Homo sapiens), sequence (O75469 whole entry, looked up): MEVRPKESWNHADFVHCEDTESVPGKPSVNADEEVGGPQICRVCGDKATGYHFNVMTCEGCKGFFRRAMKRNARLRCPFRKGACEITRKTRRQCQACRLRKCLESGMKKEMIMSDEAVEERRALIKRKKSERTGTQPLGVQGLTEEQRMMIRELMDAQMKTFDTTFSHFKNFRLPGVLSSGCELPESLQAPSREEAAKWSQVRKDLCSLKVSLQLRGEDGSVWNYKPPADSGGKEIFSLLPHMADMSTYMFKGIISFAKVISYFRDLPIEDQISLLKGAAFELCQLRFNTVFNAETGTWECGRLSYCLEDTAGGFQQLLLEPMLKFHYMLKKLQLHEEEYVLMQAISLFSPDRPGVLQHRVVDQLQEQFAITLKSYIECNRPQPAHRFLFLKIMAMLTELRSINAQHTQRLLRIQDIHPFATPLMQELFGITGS
Thyrotropin-releasing hormone receptor (Homo sapiens), sequence (P34981 whole entry, looked up): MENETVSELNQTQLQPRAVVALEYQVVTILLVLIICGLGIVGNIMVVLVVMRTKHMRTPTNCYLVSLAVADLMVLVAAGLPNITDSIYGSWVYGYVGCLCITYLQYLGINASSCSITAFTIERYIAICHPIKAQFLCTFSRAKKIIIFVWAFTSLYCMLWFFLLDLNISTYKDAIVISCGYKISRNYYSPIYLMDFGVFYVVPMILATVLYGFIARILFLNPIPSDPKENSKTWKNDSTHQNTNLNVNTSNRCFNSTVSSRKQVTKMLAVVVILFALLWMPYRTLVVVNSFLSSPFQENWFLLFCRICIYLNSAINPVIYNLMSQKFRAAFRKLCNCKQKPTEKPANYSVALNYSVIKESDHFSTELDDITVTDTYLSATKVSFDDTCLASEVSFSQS
Nuclear receptor subfamily 1 group I member 2 (Rattus norvegicus), sequence (Q9R1A7 whole entry, looked up): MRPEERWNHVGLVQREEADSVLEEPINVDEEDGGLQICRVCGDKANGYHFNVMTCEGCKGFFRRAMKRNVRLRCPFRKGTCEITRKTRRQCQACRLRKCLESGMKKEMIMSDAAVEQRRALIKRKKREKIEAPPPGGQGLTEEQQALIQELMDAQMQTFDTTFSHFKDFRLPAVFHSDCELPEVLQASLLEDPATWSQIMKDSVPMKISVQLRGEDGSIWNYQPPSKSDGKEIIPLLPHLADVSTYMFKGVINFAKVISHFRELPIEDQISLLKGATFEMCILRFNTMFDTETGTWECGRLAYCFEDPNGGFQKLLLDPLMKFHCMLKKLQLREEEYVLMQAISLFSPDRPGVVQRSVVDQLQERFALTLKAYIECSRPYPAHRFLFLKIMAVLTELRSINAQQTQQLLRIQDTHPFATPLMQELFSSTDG
Progesterone receptor (Homo sapiens), sequence (P06401 whole entry, looked up): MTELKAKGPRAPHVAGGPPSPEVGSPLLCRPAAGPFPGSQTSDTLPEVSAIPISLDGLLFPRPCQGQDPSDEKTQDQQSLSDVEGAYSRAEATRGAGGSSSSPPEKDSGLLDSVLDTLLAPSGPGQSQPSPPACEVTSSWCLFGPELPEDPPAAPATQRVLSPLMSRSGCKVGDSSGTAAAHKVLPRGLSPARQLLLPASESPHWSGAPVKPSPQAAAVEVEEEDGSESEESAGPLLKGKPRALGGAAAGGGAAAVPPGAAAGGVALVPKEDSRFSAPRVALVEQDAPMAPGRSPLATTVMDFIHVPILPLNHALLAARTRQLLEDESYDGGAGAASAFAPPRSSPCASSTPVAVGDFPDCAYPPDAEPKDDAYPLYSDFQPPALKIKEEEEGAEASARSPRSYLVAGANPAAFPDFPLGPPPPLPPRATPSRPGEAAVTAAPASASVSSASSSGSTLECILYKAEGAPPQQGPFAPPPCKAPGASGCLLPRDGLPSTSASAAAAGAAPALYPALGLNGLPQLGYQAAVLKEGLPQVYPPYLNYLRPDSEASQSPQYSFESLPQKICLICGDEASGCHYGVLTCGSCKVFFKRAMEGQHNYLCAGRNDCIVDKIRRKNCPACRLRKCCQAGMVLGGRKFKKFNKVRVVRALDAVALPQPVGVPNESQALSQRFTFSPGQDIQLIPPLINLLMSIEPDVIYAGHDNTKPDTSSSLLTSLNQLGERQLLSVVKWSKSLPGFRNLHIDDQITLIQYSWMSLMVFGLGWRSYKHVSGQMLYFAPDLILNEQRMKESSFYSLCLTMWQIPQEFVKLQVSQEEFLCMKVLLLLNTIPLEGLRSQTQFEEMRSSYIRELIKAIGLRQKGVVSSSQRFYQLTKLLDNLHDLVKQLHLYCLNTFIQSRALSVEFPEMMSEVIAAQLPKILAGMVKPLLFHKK
Thyrotropin receptor (Homo sapiens), sequence (P16473 whole entry, looked up): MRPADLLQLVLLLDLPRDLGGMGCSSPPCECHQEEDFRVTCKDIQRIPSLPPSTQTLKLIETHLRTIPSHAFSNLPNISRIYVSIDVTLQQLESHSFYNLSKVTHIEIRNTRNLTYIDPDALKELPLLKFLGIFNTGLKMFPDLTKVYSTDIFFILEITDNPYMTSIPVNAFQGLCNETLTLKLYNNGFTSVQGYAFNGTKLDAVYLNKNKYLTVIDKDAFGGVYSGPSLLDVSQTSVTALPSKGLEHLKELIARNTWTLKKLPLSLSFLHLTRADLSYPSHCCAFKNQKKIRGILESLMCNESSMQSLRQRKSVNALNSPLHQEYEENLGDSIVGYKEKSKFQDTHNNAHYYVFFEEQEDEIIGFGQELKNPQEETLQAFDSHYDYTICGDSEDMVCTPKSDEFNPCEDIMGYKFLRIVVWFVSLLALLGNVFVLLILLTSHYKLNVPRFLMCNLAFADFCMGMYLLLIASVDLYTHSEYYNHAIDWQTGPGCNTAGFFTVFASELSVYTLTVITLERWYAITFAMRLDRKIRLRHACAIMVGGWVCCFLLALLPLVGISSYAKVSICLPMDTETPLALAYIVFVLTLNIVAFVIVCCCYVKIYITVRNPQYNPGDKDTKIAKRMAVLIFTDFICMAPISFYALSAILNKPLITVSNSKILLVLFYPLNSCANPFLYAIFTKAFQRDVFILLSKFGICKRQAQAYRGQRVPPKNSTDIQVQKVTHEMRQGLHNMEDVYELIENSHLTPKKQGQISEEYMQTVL

For the molecule `COc1cc(C=O)ccc1O`, the molecule was called inactive in test [1], in test [8] and in test [9]. Also, the Potency entry in [2], in [3], in test [4], in test [5], in test [6] and in test [7] was “inactive” in each case. Also, the Potency entry in test [10], in test [11], in test [12], in test [13] and in [14] was “inactive” in each case.
Regarding `CCCCNC(=O)NS(=O)(=O)c1ccc(N)cc1`, the molecule was classed as inactive in test [1], in [8] and in test [9]. For the same molecule, the Potency result in test [2], in test [3], in [4], in [5], in test [6] and in test [7] was “inactive” each time. Also, the Potency entry in [10], in test [11], in test [12], in test [13], in [14] and in test [16] was “inactive” throughout. Also, the Potency result in [17] is “inactive”. For the same molecule, the max activation in [15] is -2.23% (inactive).
In the case of `NC(=O)NO`, the molecule was classed as inactive in test [1], in test [8], in test [9] and in test [19]. The Potency entry in [2], in [3], in [4], in test [5], in test [6] and in test [7] was “inactive” each time. Further, the Potency entry in [10], in test [18], in test [11], in test [12] and in [13] was “inactive” in each case.
Take `NC(=O)OCC(COC(N)=O)c1ccccc1`: the result in test [1], in test [8] and in test [9] was inactive. Further, the Potency result in test [2], in test [3], in test [4], in test [5], in test [6] and in test [7] was “inactive” throughout. For the same molecule, the Potency entry in test [10], in test [18], in test [11], in test [12], in test [13] and in test [14] was “inactive” throughout.
Regarding `O=C(O)CCCCC1CCSS1` (stereo unspecified), the result in test [1], in test [8], in test [9] and in test [19] was inactive. Also, the Potency result in test [2], in [3], in test [4], in test [5], in test [6] and in [7] was “inactive” throughout. The Potency result in test [10], in test [18], in test [11], in test [12], in test [13] and in test [14] was “inactive” throughout.
`Cn1cnc2c1c(=O)[nH]c(=O)n2C`: the molecule was called inactive in [1], in [8] and in test [9]. Besides, the Potency result in test [2], in test [3], in test [4], in test [5], in [6] and in [7] was “inactive” in each case. For the same molecule, the Potency result in test [10], in [11], in test [12] and in test [13] was “inactive” throughout.
Consider `O=c1cc[nH]c(=O)[nH]1`, for which the outcome in [1], in test [8], in test [9] and in [19] was inactive. Further, the Potency result in test [2], in test [3], in test [4], in test [5], in test [6] and in test [7] was “inactive” throughout. Besides, the Potency entry in test [10], in test [18], in test [11], in [12], in [13] and in [14] was “inactive” each time. The Potency entry in test [16] and in [17] was “inactive” in each case. For the same molecule, the max activation in [15] is -0.198% (inactive).
Regarding `C#C[C@]1(O)CC[C@H]2[C@@H]3CCc4cc(O)ccc4[C@H]3CC[C@@]21C`, the molecule was called inactive in test [1], in test [8] and in test [9]. For the same molecule, the Potency result in [2], in [7], in test [20], in [10], in test [18] and in test [13] was “inactive” each time. The Potency is 271 nM (active) in test [3]; 21.5 µM (active) and inactive in [11]; 54.1 µM (active) and 54.5 µM (active) in test [12]. Besides, the max activation in test [15] is 10.3% (inactive).
On to `Cc1cccc(Nc2cc(Cl)nc(SCC(=O)O)n2)c1C`, for which the molecule was called inactive in test [1], in [8], in test [9] and in test [19]. The Potency result in test [2], in test [3], in [5], in [6], in test [7] and in [10] was “inactive” in each case. The Potency entry in [11], in test [12] and in test [13] was “inactive” in each case. The Potency in test [14] is 61.1 µM (active) and inactive.
